Measurements taken from PubChem BioAssay (NCI).
This is part of a sample that, as a whole, favours compounds with a hit. Of some 83,000 tested, about 20% had one in any assay.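 Assay: single dose, 48 h. Readout: percent growth (0 = no net growth; negative = cell death). Active: <10.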 A number with no mark means an inactive call. Active and inactive are the calls of the source.

The compounds below were run on OVCAR-4 ovarian (assay: NCI-60 one-dose screen, 48 h (100 = growth as untreated, 0 = no growth, -100 = all killed)). Conditions: 10 µM.

Compound | growth
CN1CCN(c2ccc(Nc3nc(NCCCNC(=O)c4ccc(F)cc4)c4sccc4n3)cc2)CC1 | 80.1%
COc1ccc(C(=O)NC(=S)N2CCN(c3ncnc4c3cnn4-c3ccccc3)CC2)cc1 | 54.1%
COc1cccc(COc2ccc(/C=C3\Oc4cc(O)ccc4C3=O)cc2)c1 | -9.02% (active)
O=C(O)CCCCCCCCCCN1C(=O)/C(=C/c2cnc(-c3ccc(Cl)cc3)s2)SC1=S | 67%
COc1cccc(C(N)=Nc2ccc(OCCCCCCn3cncn3)cc2)c1 | 60.7%
CN(C)c1cccc2c(S(=O)(=O)Nc3cccc(-c4csc(NC(=O)CCCCCN5CCN(c6cc7c(cc6F)C(=O)N(C6CCC(=O)NC6=O)C7=O)CC5)n4)c3)cccc12 (stereo unspecified) | 66.6%
Cc1ccc(C(C)C)cc1NC(=O)c1ccccc1O | 24.6%
NC(=Nc1ccc(OCCCCCCCCn2ccnn2)cc1)c1ccccc1 | 57.1%
O=c1[nH][nH]c(Nc2ccccc2)c1N=Nc1ccc(F)cc1 | 80.5%
CNC(=O)c1cc(-c2ccc(NC(=O)Nc3ccc(C)cc3)cc2)nc2cccnc12 | 108%
O=c1oc2ccc(-c3ccc(F)cc3F)cc2c(=O)n1-c1ccc(F)c(Cl)c1 | 10.5%
COC(=O)C(Cc1ccc(O)c(O)c1)NC(=O)C(CSC/C=C(\C)CCCC(C)CCCC(C)CCCC(C)C)NC(C)=O (stereo unspecified) | 19.7%
CN1CCN(c2ccc(Nc3nc(NCCCNC(=O)c4ccc(Cl)cc4)c4sccc4n3)cc2)CC1 | 70.6%
CCCCCCCCCCCCCCCCCCCC(=O)NCCc1c[nH]c2ccc(O)cc12 | 98%
CCCCCc1ccc(S(=O)(=O)N(C(C)=O)c2cc(-c3csc(N(C)C(C)=O)n3)ccc2N2CCN(C)CC2)cc1 | 62%
CCCCCCCCCCCCCCCCCCCC(=O)NCCc1c[nH]c2ccc(OC(=O)NOCCOCCOCCOCCOCCOCCOCCOCCOCCOCCOCCOCCOCCOCCOCCOCCOCCOCCOCCOCCOCCOCCOC)cc12 | 29.8%
Cc1ccc(-c2cc(C(=O)N=Nc3c(O)[nH]c4ccc(Br)cc34)c3ccccc3n2)cc1 | 71.9%
CCCCCc1ccc(S(=O)(=O)Nc2cc(-c3csc(N(C)C(C)=O)n3)ccc2N2CCN(C)CC2)cc1 | 11.6%
C/C(=C\CC/C=C(\C)CC/C=C(\C)CC[C@@H](O)C(C)(C)O)CC/C=C(\C)CC[C@@H](O)C(C)(C)O | 42%
O=C(Cn1cc(CSc2nnc3oc4ccccc4n23)nn1)Nc1ccc(Br)cc1 | 87%
CC1(C)CC[C@]2(C(=O)NCCCNCCCCNCCCN)CC[C@]3(C)C(=CC[C@@H]4[C@@]5(C)Cc6c([nH]c7ccccc67)C(C)(C)[C@@H]5CC[C@]43C)[C@H]2C1 | 102%
COc1ccc(CCN2C(=O)/C(=C/c3csc(C#N)n3)SC2=S)cc1 | 38.4%
O=C(NO)c1ccc(Cn2ccc3c(Nc4ccccc4)ncnc32)cc1 | 38.7%
CC(=O)Nc1nc(-c2ccc(N3CCN(C)CC3)c(NS(=O)(=O)c3cccc4c(N(C)C)cccc34)c2)cs1 | 68.8%
COC[C@@H](CC(C)C)N=C1NC(=O)/C(=C/c2ccc3ncsc3c2)N1 | 40.4%
O=C(NC(=S)N1CCN(c2ncnc3c2cnn3-c2ccccc2)CC1)c1ccc(Cl)cc1 | 16.5%
